# Reference: PubChem BioAssay
# “And” between values parts separate entries of the source, which are not always exact repeats. Equal values may be shown once. The source holds several records for some structures; these can differ, active in one and inactive in another. The source made the active and inactive calls. Rule as the data show it, unless noted: active = inhibition above about 80%; inactive = the rest.
# Experiments:
# [1] = LFS_MB_P medulloblastoma growth inhibition, cell-based, chromothripsis tumors, cisplatin or BGB combos (AID 1671449); settings: LFS_MB_P medulloblastoma cells;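 also: cells exposed for 96 hours; 0% = vehicle DMSO and 100% = killing by high DMSO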
# [2] = HDN33 neuroblastoma growth inhibition, cell-based, chromothripsis tumors, cisplatin or BGB combos (AID 1671450); settings: HDN33 neuroblastoma cells, stronger effect = higher value;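 also: cells exposed to compound for four days; 0% = vehicle DMSO and 100% = cell killing by high DMSO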
# [3] = ICB984 medulloblastoma cell growth inhibition, synergistic combos for chromothripsis tumors, cisplatin or BGB combos (AID 1671451; call rule not given here;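 also: cells exposed for 96 hours before readout; 0% = vehicle DMSO and 100% = killing by high DMSO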); settings: ICB984 medulloblastoma cells, drug combinations, stronger effect = higher value
# [4] = LFS_MB_1R medulloblastoma cell growth inhibition, synergistic combos for chromothripsis tumors, cisplatin or BGB combos (AID 1671452); settings: LFS_MB_1R medulloblastoma cells, stronger effect = higher value;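 also: cells exposed for 96 hours before readout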
# [5] = HTB85 osteosarcoma cell growth inhibition, synergistic combos for chromothripsis tumors, BGB or cisplatin IC20 combos (AID 1671453); settings: HTB85 osteosarcoma cells, drug combinations, stronger effect = higher value;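 also: cells exposed for 96 hours before readout; 0% = vehicle DMSO and 100% = high DMSO killing control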
# [6] = CRL2098 osteosarcoma cell growth inhibition, synergistic combos for chromothripsis tumors, BGB or cisplatin IC20 combos (AID 1671454); settings: CRL2098 osteosarcoma cells, drug combinations, stronger effect = higher value;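 also: cells exposed for 96 h before readout; 0% = vehicle DMSO and 100% = killing by high DMSO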
# [7] = HD-MB03 medulloblastoma cell growth inhibition, synergistic combos for chromothripsis tumors, BGB or cisplatin IC20 combos (AID 1671455; in the data active = inhibition above about 83%;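 also: 0% = vehicle DMSO and 100% = high DMSO as cytotoxic control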); settings: HD-MB03 medulloblastoma cells, stronger effect = higher value
# [8] = UWB1.289 ovarian carcinoma cell growth inhibition, synergistic combos for chromothripsis tumors, BGB or cisplatin combos (AID 1671456); settings: UWB1.289 ovarian carcinoma cells, stronger effect = higher value;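 also: cells exposed to compound for four days; 0% = vehicle DMSO and 100% = killing by high DMSO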
# [9] = LFS_MB_2R medulloblastoma cell growth inhibition, synergistic combos for chromothripsis tumors, cisplatin combos (AID 1671457); settings: LFS_MB_2R medulloblastoma cells, stronger effect = higher value;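 also: cells exposed to compound for four days before readout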
# [10] = MDA-MB-436 breast carcinoma cell growth inhibition, synergistic combos for chromothripsis tumors, BGB or cisplatin combos (AID 1671458; call rule not given here;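 also: cells exposed for 96 hours; 0% = vehicle DMSO and 100% = killing by high DMSO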); settings: MDA-MB-436 breast carcinoma growth inhibition, drug combinations, stronger effect = higher value
# [11] = UWB1.289_BRCA1 ovarian cancer growth, cell-based, BGB or cisplatin combinations (AID 1671459); settings: UWB1.289 BRCA1 ovarian carcinoma, drug combinations, stronger effect = higher value
# [12] = human astrocyte viability loss, single and combined drugs, cytotoxicity control for chromothriptic childhood tumor combination screen, cell-based, BGB or cisplatin IC20 combos (AID 1671460); settings: Human astrocytes, drug combinations, stronger effect = higher value;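 also: cells exposed to compounds for 96 hours before viability readout; 0% = vehicle and 100% = killing control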
# [13] = growth inhibition of BT084 medulloblastoma cells, cell-based, ICGC_MB145, cisplatin and BGB IC40 combos (AID 1671461); settings: drug combinations, stronger effect = higher value;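 also: cells exposed to drugs for 96 hours; 0% = vehicle DMSO and 100% = high DMSO full killing control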
# [14] = growth inhibition of RCMB18 medulloblastoma cells, cell-based, cisplatin and BGB IC40 combos (AID 1671462); settings: stronger effect = higher value;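 also: cells exposed to compound for four days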
# [15] = growth inhibition of CRL1545 osteosarcoma cells, cell-based, cisplatin and BGB IC20 combos (AID 1671464); settings: stronger effect = higher value;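 also: cells exposed to compound for 96 hours before readout; 0% = vehicle DMSO and 100% = high DMSO killing control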
# [16] = measured here: combination with BGB IC40, at 0.05 µM
# [17] = measured here: with BGB IC20 combination, at 0.5 µM
# [18] = measured here: with cisplatin IC20 combination, at 0.5 µM
# [19] = measured here: combination with cisplatin, at 0.5 µM
# [20] = measured here: combination with cisplatin, at 5 µM
structure (smiles),measurement,setting,value
CCC1(O)C(=O)OCc2c1cc1n(c2=O)Cc2cc3c(CN(C)C)c(O)ccc3nc2-1 (stereo not drawn),inhibition,"[1]; at 0.5 µM, stronger effect = higher value",-7.42% (inactive) and 3.72% (inactive) and -2.55% (inactive)
same,inhibition,"[1]; measured here: combination with BGB IC20, at 0.005 µM",-2.96% and 0.821% and -23.7%
same,inhibition,"[1]; measured here: combination with BGB IC40, at 0.005 µM",-28.9% and -14.4% and -12.5%
same,inhibition,[1]; [16],-8.3% and -3.25% and -7.46%
same,inhibition,"[1]; measured here: combination with cisplatin, at 0.5 µM, stronger effect = higher value",36.9% and 49.4% and -21.3%
same,inhibition,"[1]; measured here: combination with cisplatin, at 5 µM, stronger effect = higher value",93.3% and 91.7% and 75.9%
same,inhibition,"[2]; BGB combo, at 5 µM",96.4% and 97.1% and 98.1%
same,inhibition,[2]; at 0.5 µM,83.1% (active) and 85.8% (active) and 82.9% (active)
same,inhibition,"[2]; cisplatin combo, at 5 µM",97.1% and 98% and 96.8%
same,inhibition,[2]; [17],87% and 85.5% and 88%
same,inhibition,[2]; [18],75.5% and 82.8% and 74.8%
same,inhibition,"[2]; single agent, at 5 µM",95.8% and 96% and 97%
same,inhibition,"[3]; BGB IC20 combo, at 0.005 µM",1.19% and -8.91% and -7.41%
same,inhibition,"[3]; BGB IC40 combo, at 0.005 µM",-10.3% and 15% and 31.5%
same,inhibition,"[3]; BGB IC40 combo, at 0.05 µM",86.5% and 95.6% and 93.6%
same,inhibition,[3]; at 0.5 µM,-27.8% (inactive) and -43.8% (inactive) and -21.6% (inactive)
same,inhibition,"[3]; cisplatin combo, at 0.05 µM",86% and 95.5% and 93.6%
same,inhibition,"[3]; cisplatin combo, at 0.5 µM",-32.3% and -49.7% and -34.5%
same,inhibition,"[3]; cisplatin combo, at 5 µM",-21.2% and -33.4% and -10.9%
same,inhibition,"[3]; measured here: 5 uM single agent, at 5 µM",-12.3% and -23.2% and -4.56%
same,inhibition,[4]; at 0.5 µM,47.7% (inactive) and 43.3% (inactive) and 58.9% (inactive)
same,inhibition,[4]; [16],10.2% and -20.8% and 4.16%
same,inhibition,[4]; [19],82.2% and 88% and 73.7%
same,inhibition,[4]; [20],88.7% and 77.4% and 94.2%
same,inhibition,[5]; at 0.5 µM,96.9% (active) and 98% (active) and 97.5% (active)
same,inhibition,"[5]; measured here: with BGB IC20, at 0.5 µM",96.8% and 97.1%
same,inhibition,"[5]; measured here: with BGB IC20, at 5 µM",97.9% and 97.6% and 98.3%
same,inhibition,"[5]; measured here: with cisplatin IC20, at 0.5 µM",95.9% and 98.1% and 97.3%
same,inhibition,"[5]; measured here: with cisplatin IC20, at 5 µM",99.6% and 99.8%
same,inhibition,"[5]; single agent, at 5 µM",99.8%
same,inhibition,[6]; at 0.5 µM,65.1% (inactive) and 60.8% (inactive) and 61.1% (inactive)
same,inhibition,"[6]; measured here: combination with BGB at IC20, at 0.5 µM",71% and 76.8% and 68.6%
same,inhibition,"[6]; measured here: combination with cisplatin at IC20, at 0.5 µM",64.4% and 48.3%
same,inhibition,[7]; at 0.5 µM,98% (active) and 98.7% (active) and 97.9% (active)
same,inhibition,"[7]; measured here: combo with BGB at IC20, at 0.5 µM",98% and 98.7% and 98.4%
same,inhibition,"[7]; measured here: combo with cisplatin at IC20, at 0.5 µM",97.6% and 98.6% and 97.2%
same,inhibition,[8]; at 0.5 µM,77% (inactive) and 79.8% (inactive) and 77.4% (inactive)
same,inhibition,"[8]; measured here: inhibition with BGB combination, at 0.05 µM",19.5% and 12.5% and 11.3%
same,inhibition,"[8]; measured here: inhibition with cisplatin combination, at 0.05 µM",13.4% and 13.9% and 19.4%
same,inhibition,[9]; at 0.5 µM,-1.34% (inactive) and 9.72% (inactive) and -3.02% (inactive)
same,inhibition,[9]; [19],29.4% and 18.3% and 22.7%
same,inhibition,[9]; [20],72.5% and 69.7% and 68.5%
same,inhibition,[10]; at 0.5 µM,69.2% (inactive) and 68.2% (inactive) and 67.8% (inactive)
same,inhibition,"[10]; measured here: BGB combination, at 0.5 µM",61.3% and 61.9% and 60.6%
same,inhibition,"[10]; measured here: BGB combination, at 5 µM",65.7% and 71.1% and 67.8%
same,inhibition,"[10]; measured here: cisplatin combination, at 0.5 µM",72.6% and 68.5% and 65.5%
same,inhibition,"[10]; measured here: cisplatin combination, at 5 µM",82% and 77.6% and 79.6%
same,inhibition,"[11]; BGB combination, concentration series, at 5 µM",103% and 101% and 96.7%
same,inhibition,[11]; at 0.5 µM,82.6% (active) and 85.9% (active) and 82.4% (active)
same,inhibition,"[11]; cisplatin combination, concentration series, at 5 µM",113% and 107% and 110%
same,inhibition,[12]; at 0.5 µM,64.5% (inactive) and 68.3% (inactive) and 55.5% (inactive)
same,inhibition,"[12]; measured here: combo with BGB IC20, at 0.5 µM",69.2% and 71.9% and 60.5%
same,inhibition,"[12]; measured here: combo with cisplatin IC20, at 0.5 µM",49.5% and 56.1% and 33.1%
same,inhibition,[13]; at 0.5 µM,1.98% (inactive) and 4.12% (inactive) and -13.3% (inactive)
same,inhibition,"[13]; cisplatin combination, at 0.5 µM",37.8% and 38.2% and 36.1%
same,inhibition,"[13]; cisplatin combination, at 5 µM",37.9% and 28.6% and 20.5%
same,inhibition,"[13]; measured here: BGB IC40 combination 0.05 uM, at 0.05 µM",-16.5% and -30.7% and -23.7%
same,inhibition,"[13]; single agent, at 5 µM",-16% and -5.69% and -15.3%
same,inhibition,[14]; at 0.5 µM,11.7% (inactive) and 6.99% (inactive) and 15.6% (inactive)
same,inhibition,"[14]; cisplatin combo, at 5 µM",82.3% and 73.1% and 75.9%
same,inhibition,"[14]; measured here: BGB IC40 combination, at 0.05 µM",-8.83% and -28.2% and -20.8%
same,inhibition,[14]; [19],55.7% and 30% and 38.3%
same,inhibition,"[14]; single agent, at 5 µM",22.6% and 40.2% and 40.4%
same,inhibition,[15]; at 0.5 µM,78.9% (inactive) and 88.5% (active) and 81.8% (active)
same,inhibition,[15]; [17],91% and 95% and 93.8%
same,inhibition,[15]; [18],72.9% and 85.2% and 75.9%
same,inhibition,"[15]; single agent, at 0.05 µM",35.3% and 52% and 56.4%
same,inhibition,"[15]; single agent, at 5 µM",99.6% and 99.9% and 99.7%
